High-throughput results from PubChem BioAssay.
Only some compounds are listed: those with a hit (about 8.3% of all), similar ones and a draw of the others.
MCF10A rereplic = DNA re-replication induction in MCF 10a cells; MCF 10A DNA re-replication, Hoechst nuclear intensity, 48 h; 350,000 compounds, 2.9% hits; Potency, µM (doses to about 46.1 µM), without a hit: at the top dose activity, positive = re-replication, usual class: activators; also: potency is read from the fitted curve at half-maximal effect; % of control where 0% means no effect; nearly all actives have a fitted effect of over 50% in size
BCR signal inh = inhibitors of chronic active B-cell receptor signaling; 340,000 compounds, 0.05% hits; Potency, µM (titrated, usually from 46.1 µM), for inactives: top-dose activity change, negative = inhibition, hits mostly inhibitors; ABC-DLBCL IkBa-CBG/CBR reporter, luminescence ratio, 4 h; AID 493014; active = well fitted inhibition curve with a large enough effect in the signal ratio, with a control signal flat, not every such curve was filed as active; inconclusive = small, poorly fitted or top-dose-only effect, or effect the other way, or a change in a side signal; the % refers to the signal ratio;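 also: potency is read from the fitted curve at half-maximal effect; plate controls were basal doxycycline-induced cells for no effect and cells given 10 µM MG132 for full effect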
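Doxycycline induced both beetle luciferases in TMD8 lymphoma cells; IKK-driven degradation limits the IkappaBalpha-fused green signal, while red luminescence normalises for cell number and nonspecific effects. Compounds tested up to 46 uM, 4 hrs.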
RORg inh = ROR gamma (mouse) transcription inhibition; Drosophila S2 Gal4-RORgamma UAS-luciferase reporter, 20 h; Potency, µM (doses to about 53.6 µM), for inactives: top-dose activity change, negative = inhibition, usual class: inhibitors; 310,000 compounds, 5.4% hits; AID 2551; also: potency is read from the fitted curve at half-maximal effect; % is scaled to controls: 0 for no effect and ±100 for the full control effect; nearly all actives have a fitted effect of over 60% in size
Target sequence (P51450 whole entry, looked up, the tested form may be a part): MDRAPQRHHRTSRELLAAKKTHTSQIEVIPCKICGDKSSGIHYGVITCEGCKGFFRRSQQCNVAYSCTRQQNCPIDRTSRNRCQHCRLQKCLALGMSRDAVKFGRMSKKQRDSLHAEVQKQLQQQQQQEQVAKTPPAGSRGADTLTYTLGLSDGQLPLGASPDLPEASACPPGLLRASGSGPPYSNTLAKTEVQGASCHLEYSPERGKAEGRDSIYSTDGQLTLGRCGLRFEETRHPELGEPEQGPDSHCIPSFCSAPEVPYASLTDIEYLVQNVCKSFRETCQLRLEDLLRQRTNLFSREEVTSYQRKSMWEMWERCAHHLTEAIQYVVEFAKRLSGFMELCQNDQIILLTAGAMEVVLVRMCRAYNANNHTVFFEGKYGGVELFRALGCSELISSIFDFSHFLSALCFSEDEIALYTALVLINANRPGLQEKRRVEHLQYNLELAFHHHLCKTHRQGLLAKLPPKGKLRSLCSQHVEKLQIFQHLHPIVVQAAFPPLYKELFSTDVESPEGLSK
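In this cell-based reporter format, copper sulfate (700 uM final) drives Gal4–ROR gamma fusion expression from a metallothionein promoter in Drosophila Schneider cells; compounds preincubated 1 hr, reporter read after 20 hr at ambient temperature.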
SW480 rereplic = DNA re-replication induction in SW480 cells. SW480 DNA re-replication, Hoechst DNA content imaging, 48 h. Potency, µM (titrated, usually from 46.1 µM), inactives show at the highest dose re-replication activation, hits mostly activators. 340,000 compounds, 1.8% hits; also: potency is read from the fitted curve at half-maximal effect; % of control where 0% means no effect; nearly all actives have a fitted effect of over 55% in size
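Image-based DNA-content assay: after two days of treatment, nuclei were labelled with the DNA dye Hoechst and imaged, and hits were compounds raising the count of nuclei showing high fluorescence intensity.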
VP16 counter = counter-screen for ROR gamma inhibitors: Gal4-VP16 reporter; Drosophila S2 Gal4-VP16 UAS-luciferase, luminescence, 20 h; Potency, µM (doses to about 53.6 µM), without a hit: top-dose activity, negative = inhibition, most hits filed as inhibitors; 310,000 compounds, 3.5% hits;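 also: Gal4-VP16 expression switched on by copper sulfate through the metallothionein promoter; potency is read from the fitted curve at half-maximal effect; % is scaled to controls: 0 for no effect and ±100 for the full control effect; nearly all actives have a fitted effect of over 50% in size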
Giardia killer = kills Giardia lamblia | Giardia lamblia trophozoite viability | activity change, % at 7.66 µM, hits read low | 340,000 compounds, 0.15% hits | AID 540267; in the data active = activity change below about -80%; inconclusive = between about -30% and that limit;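 also: parasites exposed to compound for two days anaerobically before the ATP read; % is scaled to controls: 0 for no effect and ±100 for the full control effect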
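ATP-content bioluminescence gauges trophozoite survival. Cells (100/well) receive compound and incubate anaerobically for 48 hrs at 37 deg C; detection reagent follows for 15-30 min at room temperature.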
* = called active by the depositor; [ ] = remark or other dose. Unless noted, calls follow the shape of the dose curve; as a rule, active = well fitted curve in the direction sought with a large enough effect; inconclusive = small, poorly fitted or top-dose-only effect, or another doubt; inactive = no such curve, though single readings can be large; an effect the other way counts as inactive or inconclusive.

Screening Cc1nn(-c2ccccc2)c2c1C(c1ccc([N+](=O)[O-])cc1)N1C(=N2)C(=O)Nc2ccccc21 (centres undefined) returned MCF10A rereplic -4.5%, BCR signal inh inconclusive, RORg inh inconclusive, SW480 rereplic -5.2%, VP16 counter -18.2% and Giardia killer -7.8.
O=C(O)Cc1ccc(-n2cccc2)cc1 was read as MCF10A rereplic -0.1%, BCR signal inh -3.7%, RORg inh 15.1%, SW480 rereplic -8.0%, VP16 counter -0.4% and Giardia killer -2.3.
O=C(COc1cccc2cccnc12)N1CCc2ccccc2C1 was read as MCF10A rereplic inconclusive, BCR signal inh -26.1%, RORg inh 17.6%, SW480 rereplic -4.2%[9.22 µM], VP16 counter 8.5% and Giardia killer -7.3.
For CC(C)CCN(C(=O)C1CSC2(C)CCC(=O)N12)c1c(N)n(Cc2ccccc2)c(=O)[nH]c1=O (centres undefined) the results were MCF10A rereplic 1.5%, BCR signal inh -8.0%, SW480 rereplic -1.9% and Giardia killer 5.2.
For CCOCCOC(=O)c1ccc(NC(=O)C2COc3ccccc3O2)cc1 (centres undefined) the results were MCF10A rereplic -0.9%, BCR signal inh -1.2%, RORg inh 26.8%, SW480 rereplic 0.1%, VP16 counter 23.4% and Giardia killer -2.2.
`Cc1ccc2nc3sc(C(=O)N4CCCc5ccccc54)c(N)c3cc2c1` gave MCF10A rereplic inconclusive, BCR signal inh 9.3%, RORg inh 36.4%, SW480 rereplic 3.66µM*, VP16 counter -13.7%[0.365 µM] and Giardia killer 2.1.
For CCC(=O)c1ccc(OCCSc2ncccn2)cc1 the results were MCF10A rereplic -0.9%[9.22 µM], BCR signal inh inconclusive, RORg inh 11.2µM*, SW480 rereplic 4.4%, VP16 counter -6.1% and Giardia killer -13.5.
Screening O=C(C#Cc1cccc([N+](=O)[O-])c1)c1ccccc1 returned BCR signal inh inconclusive, RORg inh 2.82µM* and VP16 counter 3.16µM*.
Screening COc1cc(/C=N/N=C2/NC(=O)C(c3ccccc3)S2)ccc1O (centres undefined) returned MCF10A rereplic 15.4%, BCR signal inh -2.4%, RORg inh -1.5%, SW480 rereplic 2.1%, VP16 counter -15.8% and Giardia killer -4.8.
Fc1cccc(NC(=S)Nc2cccnc2)c1 was read as MCF10A rereplic -40.0%, BCR signal inh -0.5%, RORg inh -8.7%, SW480 rereplic -38.4%, VP16 counter 14.4% and Giardia killer -0.1.
Screening ClC(Cl)(c1nnnn1-c1ccccc1)c1nnnn1-c1ccccc1 returned MCF10A rereplic inconclusive, BCR signal inh -0.2%, RORg inh 10µM*, SW480 rereplic 13µM*, VP16 counter 5.01µM* and Giardia killer 15.6.
`CC1CCN(CCCC(=O)c2ccc(F)cc2)CC1` gave MCF10A rereplic -3.5%, RORg inh 25.4%, SW480 rereplic -3.5% and VP16 counter 0.9%.
For COc1ccc(N2CC(NC(=O)COc3ccc4ccccc4c3)CC2=O)cc1OC (centres undefined) the results were BCR signal inh -12.3%.
`Cc1cccc2c1-c1sc(C(=O)NCCCN3CCCC(C)C3)cc1CO2` (centres undefined) gave MCF10A rereplic 23.1µM*, BCR signal inh inconclusive, RORg inh inconclusive, SW480 rereplic 18.4µM*, VP16 counter -15.0% and Giardia killer 22.2.
`Cc1ccc2sc(NNC(=O)c3cc(-c4cccs4)nc4ccccc34)nc2c1C` gave MCF10A rereplic 22.7%, BCR signal inh -8.2%, RORg inh 4.47µM*, SW480 rereplic -3.1% and VP16 counter 17.8µM*.
Screening COc1ccccc1N1CCN(c2nc(-c3ccc(C)cc3)nc3ccccc23)CC1 returned BCR signal inh 1.3%.
For Cc1ccc(NC2Nc3cc(C)nn3S2)c(C)c1 (centres undefined) the results were MCF10A rereplic 0.1%, BCR signal inh inconclusive, RORg inh 3.55µM*, SW480 rereplic 4.6%, VP16 counter inconclusive and Giardia killer -9.6.
For CC(=O)c1cccc(S(=O)(=O)N2CCC(C(=O)O)(c3ccccc3)CC2)c1 the results were MCF10A rereplic inconclusive, BCR signal inh 1.2%, RORg inh 5.4%, SW480 rereplic 14.6%, VP16 counter -1.6% and Giardia killer 7.1.
Screening CC(=O)C1=NN(c2ccccc2)C(c2ccc3c(c2)OCO3)N1c1ccccc1 (centres undefined) returned MCF10A rereplic 8.2µM*, BCR signal inh 0.6%, RORg inh 15.9%, SW480 rereplic 5.8µM*, VP16 counter -5.7% and Giardia killer -20.2.
COc1cc(C2CC(c3cccnc3)=NN2c2ccc(F)cc2)cc(OC)c1OC (centres undefined) was read as MCF10A rereplic inconclusive, BCR signal inh inconclusive, RORg inh -2.9%, SW480 rereplic 8.2µM*, VP16 counter inconclusive and Giardia killer -3.2.
For COc1ccc(O)c(-c2cc(-c3cccc(Br)c3)n[nH]2)c1 the results were MCF10A rereplic inconclusive, BCR signal inh 2.2%, RORg inh inconclusive, SW480 rereplic -18.8%[9.22 µM], VP16 counter inconclusive and Giardia killer 7.0.
Screening O=C(CCl)Nc1ccc(N2CCCCCC2)cc1 returned MCF10A rereplic 14.6µM*, BCR signal inh -16.4%, RORg inh inconclusive, SW480 rereplic 20.6µM*, VP16 counter inconclusive and Giardia killer -15.6.
`Cc1ccc(OCCNC(=O)CNC(=O)Cc2cccc3ccccc23)cc1` gave Giardia killer -13.1.
Screening Cc1ccc(NC(=S)N2CCN(CCN3C(=O)c4cccc5cccc(c45)C3=O)CC2)cc1 returned MCF10A rereplic -0.7%, BCR signal inh 1.8%, RORg inh 7.08µM*, SW480 rereplic -2.0%, VP16 counter inconclusive and Giardia killer 8.7.
COC(=O)N[C@H](C[N+](=O)[O-])c1cccc(C)c1 was read as RORg inh -12.1% and VP16 counter 4.9%.
For CCOC(=O)c1c(NC(=O)COC(=O)c2ncc(Cl)c(Cl)c2Cl)sc(C(=O)N(C)C)c1C the results were MCF10A rereplic -2.0%, BCR signal inh -2.4%, SW480 rereplic -8.5% and Giardia killer -1.6.
